Data on 39 compounds can be found in PubChem BioAssay (NCI).

Where “and” joins values, the source holds several entries; their conditions need not be identical. Equal entries are not always repeated. The panel holds about 83,000 compounds, 20% with a hit somewhere; the sample as a whole holds those more often.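 How to read the values: 0–100, growth inhibition (40 = 60% inhibited); 0, no net growth; -100 to 0, cell death (-40 = 40% of starting cells died; -100 = all dead).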 A number with no mark means an inactive call. Calls of active or inactive are those of the source.

The subject of one test is U251 CNS. Nature of the test: NCI-60 one-dose screen, 48 h (100 = growth as untreated, 0 = no growth, -100 = all killed). To be noted: 1 µM. On the procedure: Growth inhibition of the U251 human tumor cell line is measured as a screen for anti-cancer activity. Cells are grown in 96 well plates and exposed to the test compound for 48 hours. Compounds are tested at a single concentration, which is 10^-5 M for most compounds. The reported endpoint is percent growth (GI% or GIPRCNT), where numbers from 0 - 100% represent growth inhibition, and numbers from -100% - 0 represent cell death. For example, a value of 40 represents 60% growth inhibition. A value of 0 means no net growth occurred over the course of the experiment. A value of -40 indicates 40% of cells at the beginning of the experiment died by the end of the experiment. A value of -100 means all cells are dead at the end of the experiment.
NCI-60 Human Tumor Cell Lines Screen was performed using the standard one-dose NCI protocol, which is described in more detail at https://dtp.cancer.gov/discovery_development/nci-60/default.htm.
Compounds with GIPRCNT values below 10 were considered active. Activity score was based on GIPRCNT using the following formula: […]
Score is 0 for GIPRCNT values of 100 or above, 50 for GIPRCNT values of 0, and 100 for GIPRCNT values of -100.
`CC/C(=C(/c1ccc(O)cc1)c1ccc(OCCN(C)C(=O)CCOCCNC(=O)Cc2ccc3c(c2)CN([C@@H]2CCC(=O)NC2=O)C3=O)cc1)c1ccccc1`: the growth is 96.2%.

Still in this test, the particulars now being: 10 µM.
Turning to `CC/C(=C(/c1ccc(O)cc1)c1ccc(OCCN(C)C(=O)CCOCCNC(=O)Cc2ccc3c(c2)CN([C@@H]2CCC(=O)NC2=O)C3=O)cc1)c1ccccc1`, the growth was 92.6%.

Still in this test, the particulars now being: 10 µM unless noted.
For the compound `Cn1cc(-c2cc(N)n3nc(-c4c[nH]c5ccc(Cl)cc45)cc3n2)c2cc(Br)cnc21`, the growth is -73.9% (active).

For the compound `Cc1ccc(C(=O)Nc2cccc(C(=O)NC(=S)Nc3ccc(S(N)(=O)=O)cc3)c2)cc1`, the growth is 84.4%.

Regarding `Clc1ccc(CNc2nc(SCCN3CCOCC3)nc3c2cnn3CC(Cl)c2ccc(Br)cc2)cc1` (stereo not given), the growth was 38.3%.

Regarding `Cc1ccc(N=Nc2c(N)nn3c(-c4cc5cc(Br)ccc5oc4=O)ccnc23)cc1`, the growth was 13%.

For the compound `C[C@@H](Nc1c(C#N)cnc2ccc(-c3cnc4[nH]ncc4c3)cc12)c1ccccc1`, the growth was 23.4%.

In the case of `O=C(NNC(=O)c1ccc(OCc2nc3ccc(Cl)cc3[nH]2)cc1)Nc1ccc(Cl)c(Cl)c1`, the growth is -1.4% (active).

Turning to `CC(=O)Nc1ccc(S(=O)(=O)Nc2ccc(-c3ccc4c(c3)NC(=O)/C4=C\c3ccc[nH]3)cc2)cc1`, the growth was 89.2%.

Turning to `CCOc1ccc2[nH]c(=O)c(C(c3nnnn3CC3CCCO3)N3CCN(Cc4ccccc4)CC3)cc2c1` (stereo not given), the growth was 60.9%.

With `O=C1c2cccc3c(N4CCN(Cc5ccccc5)CC4)ccc(c23)C(=O)N1c1cccc(-c2nn(-c3ccccc3)cc2-c2nc3ccccc3s2)c1`, the growth was 106%.

In the case of `COc1ccc(-c2nc3ccccc3n2CC(=O)N=Nc2c(O)[nH]c3ccc(Br)cc23)cc1`, the growth is 105%.

For the compound `O=C(Nc1ccc(-c2ccc3c(c2)NC(=O)/C3=C\c2ccc[nH]2)cc1)Nc1ccc(Cl)c(Cl)c1`, the growth is 21.9%.

As for `COC(=O)c1c(C(=O)OC)c2ccc3c4ccccc4ccc3n2c1C(=O)OC`, the growth is 97.1%.

In the case of `CC[C@]12C=CCN3CC[C@]4(C(=C(C(=O)OC)C1)Nc1cc(OC)c([C@@H]5[C@H]6O[C@H]6[C@@]6(CC)CC(C(=O)OC)=C7Nc8cc(OC)ccc8[C@@]78CCN5[C@@H]68)cc14)[C@@H]32`, the growth is 48.4%.

Take `CN(C)C(=O)c1cc(-c2ccc3ncnc(N4CCc5cc(F)c(Cl)cc54)c3c2)cnc1N`: the growth is -55.7% (active).

For the compound `O=C1CCC(N2C(=O)c3cccc(NCCCCCC(=O)N4CCN(c5ccc6nc7c(nc6c5C(F)(F)F)C(=O)c5ncccc5C7=O)CC4)c3C2=O)C(=O)N1` (stereo not given), the growth is -90.4% (active).

On to `CN1C(=O)C(O)(CC(=O)c2cc3ccccc3oc2=O)c2ccccc21` (stereo not given), for which the growth was 97.2%.

For `CN(C)c1ccc(/C=C/c2n(Cc3ccc4ccccc4c3)c3ccccc3[n+]2Cc2ccc3ccccc3c2)cc1`, the growth is -67.5% (active).

For the compound `CC(C)CN1C(=O)/C(=C\C(=O)c2cc3ccccc3oc2=O)c2ccccc21`, the growth is 106%.

Regarding `COc1ccccc1NC(=O)c1ccc(NC(=O)CCl)s1`, the growth was -51.2% (active).

As to `CCN1CCN(Cc2ccc(C(=O)Nc3cccc(Nc4ccc5c(OC)cccc5n4)c3)cc2C(F)(F)F)CC1`, the growth is -80.9% (active).

As to `COC(=O)c1cc(C(=O)C(Br)Br)n2c1ccc1c3ccccc3ccc12`, the growth is 44.3%.

With `O=C1C=CC(=CC=C2N(Cc3ccc4ccccc4c3)c3ccccc3N2Cc2ccc3ccccc3c2)C=C1`, the growth is 17.4% and 17.6%.

For the compound `COc1ccc([C@H]2C(C(=O)c3ccc(Cl)cc3)C3(N[C@@H]2c2ccccc2)C(=O)Nc2ccccc23)cc1` (stereo not given in full), the growth was 36.5%.

With `COc1ccc2c(c1)C(Sc1ccc(Br)cc1)c1c(nc(N)c(C#N)c1N)O2` (stereo not given), the growth is 77.2%.

For `O=CNc1ccc(-n2cnc3cc(-c4ccc(O)cc4)ccc32)cc1`, the growth was 84.6%.

As to `COc1c(B(O)O)cccc1-c1nc2ccc3cn[nH]c3c2c2c1CCCC2`, the growth was 48.1%.

In the case of `O=C(O)CC1S/C(=N/N=C/c2nc3ccccc3s2)NC1=O` (stereo not given), the growth is 89.8%.

`Cc1nn(-c2ccccc2)c2nc(C)n(CC(=O)N/N=C/c3cccc([N+](=O)[O-])c3)c(=O)c12`: the growth is 98.3%.

With `Nc1cc2ccccc2c(=O)n1NC(=O)c1ccc(Br)cc1`, the growth was 96.1%.

Turning to `O=C1Nc2ccccc2/C1=C/C(=O)c1cc2ccccc2oc1=O`, the growth is 107%.

For the compound `N#CC1=C(c2cccs2)Nc2c(c(-c3ccccc3)nn2-c2ccccc2)C12C(=O)Nc1ccccc12` (stereo not given), the growth is 11.6%.

Regarding `O=[N+]([O-])c1cccc(-c2nnc3c(/C=C/c4ccc(F)cc4)nc4ccccc4n23)c1`, the growth was 95.9%.

For `COc1ccc(OC)c(Cn2cc(C#N)c(N)c2C(=O)c2ccc(Br)cc2)c1`, the growth is 26.3%.

For the compound `COc1ccc(NC(=O)Cn2c(/C=C/c3cccc(Br)c3)nc3ccccc3c2=O)cc1`, the growth was -1.66% (active).

In the case of `CN1CCN(C(=O)CCN(C(=O)Oc2cc3c(c4ccccc24)[C@H](CCl)CN3C(=O)c2cc3cc(OCCCN4CCC4)ccc3[nH]2)[C@H]2CCSSC2)CC1`, the growth was -65.9% (active).

As to `COc1ccccc1/C=C/c1cccc(NC(=S)NCCCCN(C)C)c1`, the growth is -64.7% (active).

Regarding `N#Cc1cc(-c2ccnc(Nc3ccc(N4CCN(C5COC5)CC4)cc3)n2)ccc1N1CCCC1`, the growth was 75.7%.

For the compound `O=C1NC(=S)/C(=C/c2cn(-c3ccccc3)nc2-c2ccccc2)S1`, the growth was 14.6%.
